Structures can show the parent of a compound that is named as a salt. ± gives the standard deviation of the averaged measurements.
Tests used:
[1] = tested on: CLZ3 (HCA2 human fibroblast dual HR-NHEJ reporter); assay: NHEJ repair efficiency (GFP+ cells) relative to control (log10 fold); higher = more non-homologous end joining; conditions: 5 µM; doxycycline 0.5 ug/mL
[2] = tested on: CLZ3 (HCA2 human fibroblast dual HR-NHEJ reporter); assay: HR repair efficiency (tdTomato+ cells) relative to control (log10 fold); higher = more homologous recombination; conditions: 5 µM; doxycycline 0.5 ug/mL
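Wherever HR repair efficiency (tdTomato+ cells) relative to control is given: compound given one day before doxycycline, which switches on I-SceI endonuclease expression to create double-strand breaks within the integrated reporter.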
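Wherever NHEJ repair efficiency (GFP+ cells) relative to control is given: compound given one day ahead of doxycycline, which switches on I-SceI endonuclease to cut the chromosomally integrated reporter and create DSBs.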

SMILES | NHEJ repair efficiency (log10) [1] | HR repair efficiency (log10) [2]
C/C1=C\CC[C@]23O[C@H]2[C@@H](OC3=O)c2c(C)coc2C1 [Linderane] | -0.0245 | 0.0607
COc1cc(CNC(=O)CCCC/C=C/C(C)C)ccc1O [Capsaicin] | -0.0748 | -0.0984
O=c1cc(-c2ccc(O)cc2)oc2c([C@@H]3O[C@H](CO)[C@@H](O)[C@H](O)[C@H]3O)c(O)cc(O)c12 [Vitexin] | 0.172 | 0.126
COc1ccc(-c2cc(=O)c3c(O)cc(O)cc3o2)cc1 [Acacetin] | -0.203 | 0.0794
CC1(C)CC[C@]2(C(=O)O[C@@H]3O[C@H](CO)[C@@H](O)[C@H](O)[C@H]3O)CC[C@]3(C)C(=CC[C@@H]4[C@@]5(C)CC[C@H](O[C@@H]6O[C@H](C(=O)O)[C@@H](O)[C@H](O)[C@H]6O[C@@H]6O[C@H](CO)[C@@H](O)[C@H](O)[C@H]6O)C(C)(C)[C@@H]5CC[C@]43C)[C@@H]2C1 [Ginsenoside Ro] | 0.13 | 0.3
COc1cc(-c2oc3cc(O)cc(O)c3c(=O)c2O[C@@H]2O[C@H](CO)[C@@H](O)[C@H](O)[C@H]2O[C@@H]2O[C@@H](C)[C@H](O)[C@@H](O)[C@H]2O)ccc1O [Isorhamnetin 3-O-Neohesperoside] | -0.0528 | -0.0275
OC[C@H]1OC(O)[C@@H](O)[C@@H](O)[C@@H]1O (stereo not given in full) [Mannose] | 0.0722 | 0.0481
CC1(C)O[C@H]2CC(=O)OC[C@]23[C@H]2CC[C@@]4(C)[C@H](c5ccoc5)OC(=O)[C@H]5O[C@]54[C@]2(C)C(=O)C[C@@H]13 [Limonin] | 0.0392 | -0.00925
COc1ccc2cc1Oc1ccc(cc1)C[C@H]1c3cc(c(OC)cc3CCN1C)Oc1c(OC)c(OC)cc3c1[C@H](C2)N(C)CC3 [Tetrandrine] | 0.294 | -0.328
CC(=O)O[C@H]1CC(=O)OC(C)(C)[C@@H]2CC(=O)[C@]3(C)[C@H](CC[C@@]4(C)[C@@H](c5ccoc5)OC(=O)[C@H]5O[C@]543)[C@@]12C [Nomilin] | -0.276 | -0.226
COc1ccc2c(OC)c3ccoc3nc2c1OC [Skimmianine] | -0.0606 | 0.00427
CC1(C)O[C@H]1COc1c2ccoc2cc2oc(=O)ccc12 [Oxypeucedanin] | 0.0689 | 0.0078
COc1ccc(-c2oc3c(CC=C(C)C)c(O[C@@H]4O[C@H](CO)[C@@H](O)[C@H](O)[C@H]4O)cc(O)c3c(=O)c2O[C@@H]2O[C@@H](C)[C@H](O)[C@@H](O)[C@H]2O)cc1 [Icarrin] | -0.0369 | 0.0409
O=C(O)CC(O)C(=O)O (stereo not given) [Malic Acid] | -0.069 | -0.141
COc1cc(C2Oc3cc([C@H]4Oc5cc(O)cc(O)c5C(=O)[C@@H]4O)ccc3OC2CO)ccc1O (stereo not given in full) [Silymarin Ⅱ] | -0.124 | -0.127
C[C@H](CCC(=O)O)[C@H]1CC[C@H]2[C@@H]3[C@H](O)C[C@@H]4C[C@H](O)CC[C@]4(C)[C@H]3C[C@H](O)[C@]12C [Cholic acid] | -0.0347 | -0.0733
COc1cc([C@@H]2Oc3c(O)cc([C@H]4Oc5cc(O)cc(O)c5C(=O)[C@@H]4O)cc3[C@H]2CO)ccc1O [Silicristin] | -0.0735 | 0.068
CC(C)=CC/C=C(\C)[C@H]1CC[C@]2(C)[C@@H]1[C@H](O)C[C@@H]1[C@@]3(C)CC[C@H](O[C@@H]4O[C@H](CO)[C@@H](O)[C@H](O)[C@H]4O[C@@H]4O[C@H](CO)[C@@H](O)[C@H](O)[C@H]4O)C(C)(C)[C@@H]3CC[C@]12C [Ginsenoside Rg5] | 0.0582 | 0.0507
O=C(/C=C/C=C/c1ccc2c(c1)OCO2)N1CCCCC1 [Piperine] | 0.0542 | 0.0832
CC1(C)CC[C@]2(C(=O)O)CC[C@]3(C)C(=CC[C@@H]4[C@@]5(C)CC[C@H](O[C@@H]6O[C@H](C(=O)O)[C@@H](O)[C@H](O[C@@H]7OC[C@@H](O)[C@H](O)[C@H]7O)[C@H]6O)C(C)(C)[C@@H]5CC[C@]43C)[C@@H]2C1 [Momordin Ic] | 0.0282 | -0.203
COc1ccc2cc3[n+](cc2c1OC)CCc1cc2c(cc1-3)OCO2 [Berberine hydrochloride] | -0.127 | -0.283
O=C(C=Cc1ccc(O)c(O)c1)O[C@@H]1C[C@@](O)(C(=O)O)C[C@@H](O)[C@@H]1O [5-Caffeoylquinic Acid] | -0.0761 | -0.0365
COC(=O)c1ccccc1O[C@@H]1O[C@H](CO[C@@H]2OC[C@@H](O)[C@H](O)[C@H]2O)[C@@H](O)[C@H](O)[C@H]1O [Gaultherin] | -0.0565 | -0.122
O=C(/C=C/c1ccc(O)c(O)c1)O[C@@H]1C[C@](OC(=O)/C=C/c2ccc(O)c(O)c2)(C(=O)O)C[C@@H](O)[C@H]1O [1,3-Di-O-Caffeoylquinic Acid] | -0.263 | -0.0833
O=c1c(O)c(-c2ccc(O)c(O)c2)oc2cc(O)cc(O)c12 [Quercetin] | -0.047 | 0.086

SMILES | NHEJ repair efficiency (log10) [1] | HR repair efficiency (log10) [2]
C=C(C(=O)O)[C@@H]1CC[C@@H](C)[C@@H]2CCC(C)=C[C@@H]21 [Artemisinic acid] | 0.0135 | 0.116
O=C(/C=C/c1ccc(O[C@@H]2O[C@H](CO)[C@@H](O)[C@H](O)[C@H]2O)cc1)c1ccc(O)cc1O [Isoliquiritoside] | -0.17 | -0.232
O=c1oc2c(O)cc(O)cc2c2oc3cc(O)c(O)cc3c12 [Isodemethylwedelolacton] | -0.0118 | 0.0907
C[C@@H]1CC[C@]2(C(=O)O)CC[C@]3(C)C(=CC[C@@H]4[C@@]5(C)CC[C@H](O)[C@@](C)(CO)[C@@H]5CC[C@]43C)[C@@H]2[C@]1(C)O [Rotundic Acid] | -0.0308 | 0.0236
COc1cc(C[C@@H](CO[C@@H]2O[C@H](CO)[C@@H](O)[C@H](O)[C@H]2O)[C@H](CO[C@@H]2O[C@H](CO)[C@@H](O)[C@H](O)[C@H]2O)Cc2ccc(O)c(OC)c2)ccc1O [Secoisolariciresinol Diglycoside] | 0.00786 | 0.0805
COc1cc(-c2oc3cc(O)cc(O)c3c(=O)c2O[C@@H]2O[C@H](CO[C@H]3O[C@H](C)[C@@H](O)[C@H](O)[C@@H]3O)[C@@H](O)[C@H](O)[C@H]2O)ccc1O [Narcissoside; Isorhamnetin-3-O-β-D-rutinoside] | 0.0544 | -0.0269
COc1cc(-c2oc3cc(O)cc(O)c3c(=O)c2O[C@@H]2O[C@H](CO)[C@@H](O)[C@H](O)[C@H]2O[C@@H]2O[C@@H](C)[C@H](O)[C@@H](O)[C@H]2O)ccc1O [Isorhamnetin-3-O-Nehesperidine] | -0.039 | -0.0649
O=c1c(O)cc([C@H]2Oc3cc(O)cc(O)c3C[C@H]2O)cc2c([C@H]3Oc4cc(O)cc(O)c4C[C@H]3O)cc(O)c(O)c12 [Theaflavin] | 0.0294 | 0.0415
Cc1nc(C)c(C)nc1C [Ligustrazine hydrochloride] | 0.0819 | 0.079
CC1(C)C2CCC1(C)C(O)C2 (stereo not given) [Borneol] | 0.0116 ± 0.059 | 0.0372 ± 0.12
COc1ccc(C(=O)O)cc1 [Anisic Acid] | 0.0832 | 0.118
COc1ccc(C[C@H]2COC(=O)[C@@H]2Cc2ccc(O[C@@H]3O[C@H](CO)[C@@H](O)[C@H](O)[C@H]3O)c(OC)c2)cc1OC [Arctiin] | -0.18724 ± 8.6e-05 | -0.203 ± 0.1
COc1ccc2ccc(=O)oc2c1CC=C(C)C [Osthole] | 0.0815 | -0.0645
C=C[C@H]1[C@H](O[C@@H]2O[C@H](CO)[C@@H](O)[C@H](O)[C@H]2O)OC=C(C(=O)OC)[C@H]1CCOC(=O)c1cc(O)c(O)c(O)c1 [Cornuside] | 0.0361 | 0.162
O=C(O)/C=C/c1ccc(O)c(O)c1 [Caffeic Acid] | 0.0711 | 0.156
COc1ccc(/C=C/c2cc(O)cc(O[C@@H]3O[C@H](CO)[C@@H](O)[C@H](O)[C@H]3O)c2)cc1O [Rhapontin] | 0.134 | 0.0931
O=c1c(-c2ccc(O)cc2)coc2cc(O)cc(O)c12 [Genistein] | -0.0971 | -0.179
O=C(O)C1=CO[C@@H](O[C@@H]2O[C@H](CO)[C@@H](O)[C@H](O)[C@H]2O)[C@@H]2C(CO)=CC[C@H]12 [Geniposidic acid] | -0.068 | -0.00169
O=c1c(-c2ccc(O)cc2)coc2cc(O[C@@H]3O[C@H](CO)[C@@H](O)[C@H](O)[C@H]3O)ccc12 [Daidzin] | -0.234 | 0.03
C=C(C)[C@@H]1CC[C@]2(C(=O)O)CC[C@]3(C)[C@H](CC[C@@H]4[C@@]5(C)CC[C@H](O)C(C)(C)[C@@H]5CC[C@]43C)[C@@H]12 [Betulinic acid] | 0.0052 | 0.0512
Oc1cc(O)c2c(c1)OC(c1ccc(O)c(O)c1)C(O)C2 (single isomer, unassigned; (+)) [(+)-Catechin] | 0.0406 | -0.0449
CC(/C=C/C=C(\C)C(=O)O[C@@H]1O[C@H](CO[C@@H]2O[C@H](CO)[C@@H](O)[C@H](O)[C@H]2O)[C@@H](O)[C@H](O)[C@H]1O)=C\C=C\C=C(C)\C=C\C=C(/C)C(=O)O[C@@H]1O[C@H](CO[C@@H]2O[C@H](CO)[C@@H](O)[C@H](O)[C@H]2O)[C@@H](O)[C@H](O)[C@H]1O [Crocin I] | 0.0171 | 0.076
O=C1C[C@@H](c2ccc(O)c(O)c2)Oc2cc(O)cc(O)c21 [Eriodictyol] | -0.0055 | 0.0227
O=C1c2ccccc2C(=O)c2c(O)c(O)cc(O)c21 [Purpurin] | -0.0313 | 0.0725
COc1ccc(-c2cc(=O)c3c(O)cc(O)c(-c4cc(-c5cc(=O)c6c(O)cc(OC)cc6o5)ccc4OC)c3o2)cc1 [Sciadopitysin] | 0.0652 | 0.234

From the supplement of paper PMC7380943
